Screens: PubChem BioAssay, National Center for Advancing Translational Sciences (NCATS)
CHX counter = counter-screen for Shiga toxin inhibitors: cycloheximide protein synthesis inhibition. AID 2314. cell reporter, cycloheximide protein synthesis inhibition counterscreen. max response, %. actives 12% (n = 300,000); in the data active means max response mostly above about 13%, no sharp cut-off; inactive means mostly below about 14%; further: read at 38.3 µM for the half of the compounds with a filed dose; 0% is about no effect
Pf growth 96h = P. falciparum growth inhibition at 96 hour, primary screen for plastid delayed-death inhibitors. P. falciparum luciferase reporter growth, 96 h. Potency, µM (highest dose often 28.7 µM), inactives show at the top dose activity change, negative = inhibition, hits mostly inhibitors. actives 6.9% (n = 320,000). AID 504834; further: potency means the concentration at half of the fitted maximal effect; on the % scale 0 is the no-effect control and ±100 the full control effect
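Delayed-death screen, second-generation endpoint: infected erythrocytes, 2% hematocrit, 0.05% parasitemia final; 96 hours at 37 C, 5% CO2; luciferase detection reagent; luminescence decrease equals reduced growth.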
SARS PLpro yeast = inhibitors of SARS-CoV papain-like protease in yeast; S. cerevisiae expressing SARS-CoV PLpro, growth rescue; Potency, µM (series often up to 32.9 µM), for the others: at the top dose activity, positive = growth rescue, hits mostly activators; actives 0.19% (n = 330,000); calls by dose curve; further: potency means the concentration at half of the fitted maximal effect; 0% is about no effect; nearly all actives have a fitted effect of over 55% in size
AMA1-RON2 inh = inhibitors of Plasmodium falciparum AMA1-RON2 interaction. actives 0.2% (n = 360,000). Potency, µM (titrated, usually from 58.2 µM), for the others: top-dose activity change, negative = inhibition, most hits filed as inhibitors. AlphaScreen AMA1-biotinylated RON2 peptide binding;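 further: potency means the concentration at half of the fitted maximal effect; 0% = vehicle wells and -100% = peptide control; nearly all actives have a fitted effect of over 45% in size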
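AMA1 (3D7) with his tag at 25 nM final met compounds first, then biotinylated RON2 peptide at 25 nM; detection used donor plus acceptor beads, 10 µg/mL apiece, read by AlphaScreen after 30 min at room temperature.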
Pf growth 48h = P. falciparum growth inhibition at 48 hours (one generation); P. falciparum luciferase growth in erythrocytes, 48 h; Potency, µM (highest dose often 28.7 µM), for inactives: top-dose activity change, negative = inhibition, most hits filed as inhibitors; actives 5.9% (n = 310,000); AID 504832; further: potency means the concentration at half of the fitted maximal effect; on the % scale 0 is the no-effect control and ±100 the full control effect
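Luciferase-expressing P. falciparum in infected erythrocytes (2% hematocrit, 0.1% parasitemia final) in RPMI 1640/0.5% Albumax were exposed to compound for 48 hours at 37 C, 5% CO2; growth read as luminescence.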
Shiga inhibitor = blocks Shiga toxin action in Vero cells | Vero cells, Shiga toxin protein synthesis inhibition reporter | inhibition, % at 38.7 µM | actives 9.2% (n = 290,000) | AID 2315; in the data active means inhibition mostly above about 28%, no sharp cut-off; inactive means mostly below about 43%; further: 0% is about no effect
Starred values were filed as active, the others as inactive; i = inactive; ? = inconclusive; . = not tested or not shown; + = active, no number; [ ] = remark or other dose. Shown are actives, neighbours in structure and some others; about 19% of the full set was active somewhere. Unless noted, the call rests on the fitted dose curve; in most records, active means well fitted curve in the direction sought with a large enough effect; inconclusive means small, poorly fitted or top-dose-only effect, or another doubt; inactive means no such curve, though single readings can be large; an effect the other way counts as inactive or inconclusive.

SMILES | CHX counter | Pf growth 96h | SARS PLpro yeast | AMA1-RON2 inh | Pf growth 48h | Shiga inhibitor
CC1(C(=O)NS(=O)(=O)c2ccccc2C(F)(F)F)CCN1C(=O)C1CCCCC1 (stereo not drawn) | . | . | . | 3.7% | . | .
CCC1CC(C(=O)Nc2ccccc2)C(=O)O1 (stereo not drawn) | . | . | . | -6.4% | . | .
O=C(/C=C/c1ccc([N+](=O)[O-])cc1)NNC(=O)C1CC1 | 4.6 | 50.4% | -5.8% | 71.2% | 26.9% | -12.8
Cn1cnc2c(NCc3ccco3)ncnc21 | -0.7 | ? | 1.7% | 0.7% | ? | 9.6
CCc1cc(C(=O)Nc2ccc(S(=O)(=O)NC3=NCCCCC3)cc2)sc1C | . | 4.15µM* | -2.5% | 3.3% | ? | .
O=C(NC1CCN(Cc2ccc(Cl)cc2Cl)CC1)c1ccccc1 | -9.4 | 2.94µM* | 1.0% | 5.0% | -16.2%[0.00184 µM] | -8.6
CCSc1nnc2c3cc(CC)ccc3n(C)c2n1 | + | ? | 1.4% | 0.0% | 0.0% | 54.4
Fc1ccc(-c2c[nH]c(=S)n2Cc2ccccc2)cc1 | -3.1 | ? | 18.1% | 49.7% | 10.4µM* | -2.5
O=C(NCCSc1c[nH]c2ccccc12)c1ccc(Br)o1 | -2.0 | 2.08µM* | -18.8% | -11.5% | -6.5% | -14.3
CCOCCCNC(=O)CCNS(=O)(=O)c1ccc(C)cc1 | -2.1 | 9.28µM* | 0.3% | -2.9% | 4.5% | -10.3
O=C(c1ccccc1)N1CCN(c2ccc(NCc3ccc4c(c3)OCO4)cc2)CC1 | 1.8 | ? | 2.1% | 28.2µM* | 22.1% | 3.9
CCOc1ccc(NC(=O)c2ccc(-c3csc(C)n3)cc2)cc1 | 7.9 | -1.3% | 1.3% | -20.4% | -1.3% | 11.0
COc1ccc(CCN2C(=O)C(Oc3ccccc3C)C2c2ccc3c(c2)OCO3)cc1 (stereo not drawn) | 2.6 | 0.928µM* | -12.1% | -2.0% | ? | -8.5
CCc1cc(=O)oc2c3c(cc(OCC(=O)NC4CC4)c12)OC(C)(C)CC3 | 0.8 | 4.15µM* | -1.2% | 7.6% | ? | -4.9
Clc1ccccc1N1CCN(Cc2c[nH]c3ccccc23)CC1 | . | . | . | -20.0% | . | .
N#C/C(=N\Nc1ccccc1)C(=N)N1CCOCC1 | 30.1* | 0.0% | 13.5% | -31.6% | 67.4% | 41.0*
CC(C)Cn1c(=O)c2c(nc3n2CC(C)CN3Cc2ccccc2)n(C)c1=O (stereo not drawn) | -4.5 | ? | 2.8% | 0.0% | ? | -14.5
Cc1ccccc1CN1CCc2c(OCC(=O)N3CCCc4ccccc43)cccc2C1=O | 0.6 | 14.7µM* | 8.1% | -6.2% | ? | 12.9
COCCN1C(=O)N[C@@H](c2cccc(F)c2)C(C(=O)OC)=C1C | -4.4 | 41.1% | -2.4% | 0.4% | 42.2% | -2.3
CC(=O)Nc1sc(C)c(C)c1C(=O)OCC(=O)N(C)c1c(N)n(Cc2ccccc2)c(=O)[nH]c1=O | . | 13.0% | -4.4% | 14.5% | ? | .
N#CC(C#N)=Cc1ccc(C=C(C#N)C#N)cc1 | 20.0* | 3.0% | 0.7% | -0.6% | ? | 27.1
C=CCC[C@H](Cc1ccc(F)cc1)C(=O)OC[C@@H](Cc1c[nH]c2ccccc12)NC(=O)[C@@H](CC=C)CC(=O)NCCO | . | . | -8.1% | -0.9% | . | .
Cc1cccn2cc(-c3ccc(S(=O)(=O)N4CCCCC4)cc3)nc12 | -1.6 | 10.4µM* | -1.6% | -6.7% | 16.9% | 15.6
O=C(Nc1ccc2oc(-c3ccncc3)nc2c1)c1ccc2c(c1)OCO2 | -0.7 | 3.8% | 1.1% | -1.6% | 2.8% | -9.5
O=C(c1cc(COc2ccc(F)cc2F)on1)N1C[C@H]2CC[C@H]1C2 | 52.0* | 0.0% | -13.7% | -12.1% | 35.7% | 100.6*
SMILES | CHX counter | Pf growth 96h | SARS PLpro yeast | AMA1-RON2 inh | Pf growth 48h | Shiga inhibitor
O=C(CSc1nnc(NC(=O)c2ccccc2F)s1)NCc1ccco1 | 34.5* | 173.9% | 2.1% | 13.1% | 118.4% | 79.2*
COc1ccc(NC(=O)c2oc3ccc(S(=O)(=O)N4CCC5(CC4)OCCO5)cc3c2C)cc1 | 8.5 | 74.2% | -1.9% | -5.1% | 3.7µM* | 11.2
OCCC1CN(CC#Cc2ccccc2)CCN1Cc1ccccc1F (stereo not drawn) | -2.7 | 11.7µM* | 4.7% | -9.7% | -11.2% | 3.9
COc1ccc(Br)c(-c2nc(CS(=O)(=O)c3ccc(F)cc3)no2)c1 | 19.8* | 31.6% | 0.8% | 20.5% | 29.3% | 36.8*
Cc1ccc2cc(CN(Cc3nnnn3Cc3ccco3)CC3CCCO3)c(=O)[nH]c2c1C (stereo not drawn) | -3.2 | -26.4% | -0.6% | -2.3% | ? | 0.0
CCOC(=O)CC(=O)CSc1ncnc2c1nnn2-c1ccc(OC)cc1 | 3.1 | 11.7% | 2.3% | 64.2% | ? | 15.2
COc1cc(-c2nc(-c3ccccc3)c(-c3cc([N+](=O)[O-])ccc3C)[nH]2)cc(OC)c1OC | 4.2 | ? | 4.4% | -27.7% | 2.62µM* | -3.6
Nc1ncc(-c2ccccc2)c(-c2ccc(OCc3ccccc3)cc2O)n1 | 2.1 | ? | -1.1% | -10.4% | 11.7µM* | -6.9
COc1cc(C2NC(=O)C(C#N)=C(S)N2c2ccc(C)cc2)ccc1OC(C)C (stereo not drawn) | 10.7* | . | -26.6% | 2.2% | 27.0% | 77.8*
Cc1c(Cl)cccc1NC(=O)c1ccco1 | 10.0 | ? | 0.3% | -1.6% | 31.1% | .
CC/C(=N\NC(=O)CCC(=O)NCc1ccccc1)c1ccc(O)cc1 | -1.3 | 33.3% | 0.0% | 35.6% | 11.2% | -20.1
O=C(NC1CC1)c1ccc(CSCc2cccc(F)c2)o1 | 11.2* | -8.7% | -3.7% | -0.8% | . | 35.1
Cc1c(NC(=O)COc2ncnc3ccccc23)c(=O)n(-c2ccccc2)n1C | -3.9 | ? | 2.2% | 6.2% | -12.6% | -9.5
COc1ccccc1-c1nnc(NC(=O)Cc2ccccc2)o1 | 1.3 | ? | -6.2% | 43.0% | 3.2% | -5.1
Cc1nc(-c2ccc(Br)cc2)ccc1C(=O)O | -0.9 | 0.3% | -9.5% | -1.3% | 4.2% | -0.6
Cc1ccc(/C=C2\Sc3ccccc3C2=O)s1 | 13.5* | -2.8% | 2.0% | ? | ? | 33.7*
CN(C)CCCN1c2ccccc2CCc2ccccc21 | -1.3 | . | -4.8% | 10.9% | . | -13.3
O=C(CNC(=O)c1ccco1)Nc1ccncc1 | . | -1.6% | 2.8% | -6.6% | 3.1% | .
Brc1ccc(-c2cn3c(n2)SCC3)cc1 | 35.2* | -14.2% | -1.3% | -11.2% | 197.4% | 100.5*
CSc1nc(SCC(=O)NCc2ccco2)c2c3c(sc2n1)CN(C)CC3 | . | . | . | 14.5% | . | .
CN(C)/C=C/C(=O)c1nnn(C2CCCCC2)c1NC1CCCCC1 | 8.7 | . | 0.0% | -3.4% | 5.22µM* | 8.5
O=C(O)CSc1c2c(nc3cc(C(=O)N4CCOCC4)ccc13)CCCC2 | -1.8 | -7.1% | -1.4% | -10.4% | 16.5% | -5.6
CNc1nc(-c2ccccc2)c2sccc2n1 | . | . | . | 47.6% | . | .
